# Results: PubChem BioAssay AID588511 (Johns Hopkins Ion Channel Center, 2011)
# The campaign covered roughly 310,000 compounds. About 3,600 (1.2%) were called active.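 How the source made its calls: active means ratio plate-corrected score three or more library SD toward inhibition, starting fluorescence score within five deviations; inactive means the rest.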 Many of the other results were omitted from the sample, so actives are more common in it than they were.
# Target: Anoctamin-1 (Mus musculus) (UniProt Q8BHY3)
# Sequence (Q8BHY3 whole entry, looked up): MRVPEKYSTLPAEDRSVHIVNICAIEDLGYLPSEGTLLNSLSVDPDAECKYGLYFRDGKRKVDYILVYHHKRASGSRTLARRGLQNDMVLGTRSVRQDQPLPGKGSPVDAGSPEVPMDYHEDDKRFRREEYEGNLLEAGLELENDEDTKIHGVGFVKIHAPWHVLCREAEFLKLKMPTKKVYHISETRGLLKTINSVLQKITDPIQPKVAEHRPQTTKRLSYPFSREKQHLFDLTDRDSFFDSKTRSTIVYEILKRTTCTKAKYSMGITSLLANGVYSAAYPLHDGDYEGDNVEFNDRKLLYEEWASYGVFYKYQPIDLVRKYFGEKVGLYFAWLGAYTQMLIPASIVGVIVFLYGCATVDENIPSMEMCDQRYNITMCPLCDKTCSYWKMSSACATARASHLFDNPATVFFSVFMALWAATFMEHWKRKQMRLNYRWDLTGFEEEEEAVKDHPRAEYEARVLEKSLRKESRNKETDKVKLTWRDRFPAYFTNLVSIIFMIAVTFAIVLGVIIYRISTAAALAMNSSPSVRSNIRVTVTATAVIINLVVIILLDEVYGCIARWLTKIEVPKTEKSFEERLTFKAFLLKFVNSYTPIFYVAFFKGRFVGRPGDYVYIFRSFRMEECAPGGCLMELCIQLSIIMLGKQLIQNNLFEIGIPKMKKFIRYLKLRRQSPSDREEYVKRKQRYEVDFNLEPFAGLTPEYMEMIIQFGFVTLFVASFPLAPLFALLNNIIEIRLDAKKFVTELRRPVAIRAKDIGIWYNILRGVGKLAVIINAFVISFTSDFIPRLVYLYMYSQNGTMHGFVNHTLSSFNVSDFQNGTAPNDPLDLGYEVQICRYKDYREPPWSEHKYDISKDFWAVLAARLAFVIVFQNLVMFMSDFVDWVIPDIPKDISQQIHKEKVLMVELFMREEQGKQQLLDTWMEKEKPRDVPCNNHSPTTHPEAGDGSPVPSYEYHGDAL
# Test: TMEM16A chloride channel inhibitors, primary screen, cell-based, HTS (AID 588511);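 on normalized B-score (activity score, 25-100; higher = stronger inhibition): score derived from kinetic fluorescence span divided by baseline fluorescence per well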
# Details: HEK293 TMEM16A/YFP iodide influx fluorescence, ionomycin; at 10 µM
row,SMILES,"normalized B-score (activity score, 25-100; higher = stronger inhibition)"
1,COc1cccc(C(O)c2nc3ccccc3n2C)c1 (configuration not stated),inactive
2,C=CCC1(CC=C)CCCN1C(=O)c1cc(COc2ccc(-n3cncn3)cc2)on1,100 (active)
3,CCOc1ccc2nc(NC(=O)c3cc([N+](=O)[O-])ccc3N3CCOCC3)sc2c1,inactive
4,Cc1ccc(NC(=O)CN2C(=O)NC(C)(c3ccc(Cl)cc3)C2=O)c(Br)c1 (configuration not stated),inactive
5,Cc1ccc(C)c(N2CCN(C(=O)CCc3nc4ccccc4[nH]3)CC2)c1,inactive
6,CCOC(=O)c1cccc(NC(=O)CCOc2ccccc2)c1,inactive
7,CC(C)c1ccc2c(c1)c(SC(C)(C)C)c(CC(C)(C)C(=O)O)n2Cc1ccc(Cl)cc1,100 (active)
8,CS(=O)(=O)N(CC(=O)N1CCOCC1)c1cccc(Cl)c1Cl,inactive
9,CN(C)CCOc1ccc(Cl)cc1C(C)(C)C,inactive
10,COc1ccc(S(=O)(=O)NCCCCOc2ccc(Cl)cc2)cc1,25 (active)
11,Cc1cc(C)c(S(=O)(=O)c2ccc(F)cc2C)c(=O)[nH]1,inactive
12,CC1(C)CCc2nc(SCc3ccccc3)c(C#N)cc2C1,inactive
13,CS(=O)(=O)c1sc(C(=O)NC(=S)Nc2ccc(OC(F)(F)F)cc2)c2c1C=CCC2,inactive
14,CCC(C)NCCOCCOc1ccc(Br)cc1C (configuration not stated),inactive
15,CC(=O)Nc1ccc(S(=O)(=O)Nc2cc(C)cn(Cc3ccc(C)cc3)c2=O)cc1,inactive
16,Cc1ccc(S(=O)(=O)NC(=O)Nc2nc(-c3ccc(F)c(F)c3)cs2)cc1,inactive
17,COc1cccc(C(=O)NCCS(=O)(=O)NCC2CCCO2)c1 (configuration not stated),inactive
18,c1ccc(Cc2cc[n+](Cc3ccccc3)cc2)cc1,inactive
19,CCn1c(SCC(=O)NCC2CCCO2)nc2cc(S(=O)(=O)N3CCCCC3)ccc21 (configuration not stated),inactive
20,O=S(=O)(c1ccccc1)N1CCc2ccccc21,inactive
21,Cn1c(SCC(=O)N2CCCCC2)nc2c(c1=O)SCC2,inactive
22,O=C(O)c1ccc(Cn2c(=S)[nH]c3cc(Cl)ccc3c2=O)cc1,inactive
23,O=C(CSc1nnc2c(n1)[nH]c1ccccc12)NC1CCCCC1,inactive
24,CCOC(=O)c1cc(NC(=O)c2cccnc2)ccn1,inactive
25,O=C(NCc1ccccn1)C1CCN(S(=O)(=O)c2ccc(Br)cc2)CC1,inactive
26,Fc1ccc2[nH]c3c(N4CCSCC4)ncnc3c2c1,100 (active)
27,COc1ccc(CNC(=O)CN(Cc2ccccc2Cl)C(=O)c2csnn2)cc1,inactive
